The list is not random: actives were taken first. Their share in the collection is about 3.9%.
TROY NFkB inh: inhibitors of TROY-driven NF-kB signaling, primary screen, Q293 LMP1-TROYcd cells, NF-kB luciferase, uHTS; Q293 LMP1-TROYcd NF-kB luciferase reporter, 4 h; inhibition, % at 10 µM; 0.98% of 360,000 active; AID 1347056, 2019;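 active = compounds whose plate-normalised and pattern-corrected inhibition of the luciferase reporter signal at the single screening dose is 50% or more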
KKLEB tox: cytotoxicity in KKLEB CF airway cells, primary screen, cytotoxicity control for CF NF-kB inhibitor project, cell-based, uHTS, fluorescence assay plates. activity change (cytotoxicity), % at 5 µM. AID 602141, 2011. KKLEB CF airway cells viability, ATPlite luminescence, overnight; stronger effect = lower value; cells stimulated with P. aeruginosa culture filtrate. 0.36% of 360,000 active;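 active = corrected activity change at or below -50% at 5 µM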
HIF-2a inh: HIF-2a reporter inhibitors, primary screen, luminescence, 786-0 RCC cells; 786-0 RCC cells HIF-2a reporter, luciferase luminescence, overnight; 0.72% of 360,000 active; AID 624352, 2012; inhibition, % at 18.8 µM;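 active = inhibition of the luminescence signal of 40% or more relative to plate controls, in a single-dose primary screen at 18.75 µM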
TWEAK Fn14 block: inhibitors of TWEAK-Fn14 signaling, primary screen, luciferase reporter cells, uHTS; TWEAK-stimulated Fn14 reporter cells, luciferase luminescence, 8 h; inhibition, % at 10 µM; 2% of 360,000 active; AID 1159606, 2016; in the data active = inhibition above about 50%
Peg3 prom inh: Peg3 promoter-driven luciferase inhibitors, primary screen, cell-based, HeLa, luciferase luminescence. HeLa PEG-Prom luciferase reporter, overnight. inhibition, % at 20 µM. 1.7% of 360,000 active. AID 588405, 2011;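 active = inhibition of at least 50% at 20 µM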
CF NFkB block: inhibitors of PAF-induced NF-kB signaling, primary screen, cell-based, GFP fluorescence, uHTS. KKLEB NF-kB-GFP reporter, GFP fluorescence overnight. inhibition, % at 5 µM. 0.86% of 360,000 active. AID 588850, 2011;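 active = at least 50% inhibition at 5 µM, scaled per plate between neutral and stimulator controls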;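 note: PAF is a Pseudomonas aeruginosa culture filtrate used as stimulus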
CF NFkB conf: inhibitors of PAF-induced NF-kB signaling, retest, confirmation, cell-based, GFP fluorescence, single concentration; KKLEB CF airway cells, overnight; 64% of 1,300 active; AID 602472, 2012; shares compounds with CF NFkB block; inhibition, % at 5 µM; in the data active = inhibition above about 40%;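 note: stimulus PAF is a Pseudomonas aeruginosa filtrate and not platelet activating factor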
Each line names hits and unclear results; the compound was inactive in the other large screens (follow-up assays come after a bar, where shown).

c1ccc(N2CCN(c3ncnc4sc5c(c34)CCC5)CC2)cc1	TWEAK Fn14 block 59, CF NFkB block 59 | CF NFkB conf 42
COc1ccc(-n2nc(C(=O)NCC(=O)NCCCN3CCOCC3)c3ccccc3c2=O)cc1	CF NFkB block 60.6 | CF NFkB conf inactive
NS(=O)(=O)c1ccc(CCNc2nn3c(-c4cccc(OC(F)(F)F)c4)cnc3s2)cc1	TROY NFkB inh 72, TWEAK Fn14 block 94, Peg3 prom inh 102, CF NFkB block 53 | CF NFkB conf 70
CCOC(=O)[C@@H]1[C@H]2COc3ccc(Br)cc3[C@H]2N2C(=O)N(c3ccc(C)cc3)C(=O)[C@]12C	CF NFkB block 50.8 | CF NFkB conf 41.9
COc1ccc(C(=O)N2CCOC2CNC(=O)C(=O)NCc2ccc(C)cc2)cc1 (stereo unspecified)	none
O=C(COC(=O)c1ccc([N+](=O)[O-])o1)NCCCc1ccccc1	none
Cn1nccc1C(=O)Nc1cc(Cl)ccc1Cl	CF NFkB block 69.5 | CF NFkB conf inactive
c1ccc(-c2csc(Nc3ccc4c(c3)OCCO4)n2)cc1	TROY NFkB inh 58
c1ccc(-c2sc3ccccc3c2-c2ccc(OCCN3CCCC3)cc2)cc1	Peg3 prom inh 93, CF NFkB block 52 | CF NFkB conf inactive
C[C@]12C(=O)N(c3cccc(Cl)c3)C(=O)N1[C@H]1c3ccccc3OC[C@@H]1[C@H]2c1ccccc1	none
Oc1c(C(c2ccccc2)N2CCOCC2)ccc2ccccc12 (stereo unspecified)	Peg3 prom inh 56, CF NFkB block 79 | CF NFkB conf inactive
Fc1cccc(Cl)c1/C=N/Nc1c(Cl)cncc1Cl	TWEAK Fn14 block 53, CF NFkB block 53 | CF NFkB conf 67
O=C1NC(c2cccc3ccccc23)Nc2ccc(Cl)cc21 (stereo unspecified)	CF NFkB block 51.9 | CF NFkB conf 84.0
COCC(C)n1c(C)cc(C(=O)COC(=O)c2cnc(Cl)c(Cl)c2)c1C (stereo unspecified)	none
Fc1ccc(-n2cc(-c3ccccc3)c3c(N4CCOCC4)ncnc32)cc1	Peg3 prom inh 54.3, CF NFkB block 85.8 | CF NFkB conf 104.2
CC(C)Oc1cccc(C(=O)C2CCCN(C(=O)c3ccc4c(c3)OCO4)C2)c1 (stereo unspecified)	none
COc1cc(CN2CCC(C(=O)NC(c3ccc(-c4ccccc4)cc3)c3cnccn3)CC2)cc(OC)c1 (stereo unspecified)	none
Cc1ccc(S(=O)(=O)CCC(=O)OCC(=O)NCc2ccc(F)cc2)cc1	none
CC(C)(C)OC(=O)NCCCCCNC(=O)c1nc[nH]c1C(=O)NCC(=O)OCc1ccccc1	Peg3 prom inh 74, CF NFkB block 74 | CF NFkB conf 72
Cc1cc(F)ccc1-c1cc(C(=O)NCc2ccc(C(F)(F)F)cc2)[nH]n1	none
COC(=O)COc1ccc(S(=O)(=O)N2CCN(c3ccc(OC)cc3)CC2)cc1	none
CC1CCc2sc3ncnc(N4CCOCC4)c3c2C1 (stereo unspecified)	CF NFkB block 51 | CF NFkB conf 57
CCN(CC)S(=O)(=O)c1cccc(NC(=O)C(=O)c2c(-c3ccccc3)cc3ccccn23)c1	none
CCOc1ccc(NC(=O)CN(C)C(=O)c2cc(S(=O)(=O)N(C)C)ccc2N2CCCC2)cc1OCC	none
CCCNC(=O)c1ccccc1NS(=O)(=O)c1ccc(OC)c(OC)c1	none
Nc1nccc(-c2cc(-c3ccc(Cl)cc3Cl)no2)n1	TWEAK Fn14 block 78.4, CF NFkB block 51.4 | CF NFkB conf inactive
Cc1ccc(S(=O)(=O)N2CCN(C(=O)c3ccc4ccccc4n3)CC2)c(C)c1	none
O=C(O)c1ccc(-n2ncc(Cl)c(Cl)c2=O)cc1	CF NFkB block 74.3 | CF NFkB conf inactive
CCC1CCC(N2CCN(c3ccc(F)cc3)CC2)CC1 (stereo unspecified)	none
CC(C)Oc1ccc(C(=O)/C=C2/C(=O)Nc3ccccc32)cc1	none
COc1ccc(CNC(=O)C[C@H]2C[C@H](C(=O)N3CCCCC3)[C@@]3(CCc4ccccc4)c4[nH]c5ccc(Cl)cc5c4CCN3C2=O)cc1OC	CF NFkB block 50.8 | CF NFkB conf inactive
CC1CCc2c(sc3ncnc(N4CCOCC4)c23)C1 (stereo unspecified)	CF NFkB block 66 | CF NFkB conf 63
